Among the data in PubChem BioAssay AID504853 (Southern Research Specialized Biocontainment Screening …, 2011) are outcome values, retold here.

Results with a measured potency or affinity are listed apart. The source made the active and inactive calls. No rule for the calls is given here.

The assay is described as follows: HepG2 cell cytotoxicity, dose response, cytotoxicity control, set 3 (AID 504853). Conditions: series mostly up to 50 µM.
As to `COc1cccc(NC(=O)CSc2nc3c(c(=O)[nH]2)CCC3)c1`, the call was inactive.
Under `CCOC(=O)CSc1nc(C)c(C)c(=O)[nH]1` stands “inactive”.
Under `Cc1nc(SCc2ccccc2Cl)[nH]c(=O)c1C` stands “inactive”; under `CNC(=O)CSc1nc2ccccc2c(=O)[nH]1`, “inactive”; under `CC1CCN(C(=O)CSc2nc3ccccc3c(=O)[nH]2)CC1`, “inactive”.
Consider `Cc1cc(=O)[nH]c(=S)[nH]1`, for which the result was inactive.
For `O=C(CSc1nc2ccccc2c(=O)[nH]1)NC1CCCCC1` the value was “inactive”; for `CC1CCN(C(=O)C2CCN(c3nnc(-n4cccc4)s3)CC2)CC1`, “inactive”.
As to `CCOC1OC(=O)C(Cl)=C1Nc1ccccc1C` (stereo not given), the compound was classed as inactive.
Turning to `Cc1nc(SCC(=O)NCCC(C)C)[nH]c(=O)c1C`, the compound was classed as inactive.
For `CCC(Sc1nc2ccccc2c(=O)[nH]1)C(=O)NC1CCCCC1` (stereo not given), the call was inactive.
As to `NC(=O)CSc1nc2ccccc2c(=O)[nH]1`, the compound was called inactive.
For `O=C(CSc1nc2c(c(=O)[nH]1)CCC2)NC1CCCCC1` the value was “inactive”; for `O=C(CSc1ccccn1)NC1CCCCC1`, “inactive”.
As to `O=C(CSc1ncccn1)NC1CCCCC1`, the compound was called inactive.
Take `O=C(CSc1nc2ccccc2c(=O)[nH]1)NCc1ccc(Cl)cc1`: the outcome was inactive.
For the compound `O=C(CSc1nccc(=O)[nH]1)NC1CCCCC1`, the compound was classed as inactive.
For `CCSc1nc2ccccc2c(=O)[nH]1` the value was “inactive”; for `CC[N+](C)(CC)CCCCOc1ccc2c(c1)C(=O)c1cc(OCCCC[N+](C)(CC)CC)ccc1-2`, “inactive”; for `COc1ccc(NC(=O)CSc2nc3ccccc3c(=O)[nH]2)cc1`, “inactive”.
For `Cc1cnc(SCC(=O)NC2CCCCC2)[nH]c1=O` the value was “inactive”; for `COc1cccc(NC(=O)CSc2nc3ccccc3c(=O)[nH]2)c1`, “inactive”.
For `Cc1cccc(/C=C/C(=O)c2ccc([N+](=O)[O-])o2)c1` the value was “inactive”; for `CC(C)CCNC(=O)CSc1nc2c(c(=O)[nH]1)CCC2`, “inactive”; for `O=c1[nH]c(=S)[nH]c2ccccc12`, “inactive”.
